Laboratory results taken from PubChem BioAssay AID1159580 (chemical genetic matrix, 2015).
Values joined by “and” are separate entries in the source; they are usually repeats but may differ in a detail not shown here. Equal values may be shown once. Hit rate of the full screen: of about 5,500 compounds, about 2,000 (36%) were called active. Another 18% or so got no clear call; they are omitted. Rule as the data show it: active = normalized growth mostly below about 0.91 (no sharp cut-off); inconclusive = no clear call, values can overlap the other calls; inactive = mostly above about 0.92. This is one part of the list.

Test: chemical genetic growth profiling, strain panel (AID 1159580);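 also: tested at 20 µM; growth read once vehicle control cultures reached saturation at 30 °C; 1 = growth at the plate median or of vehicle wells; lower values mean less growth of the strain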
Conditions: S. cerevisiae deletion strains, growth OD

Measured: normalized growth

CC(C(=O)O)c1ccc(-c2ccccc2)c(F)c1 (stereo unspecified)
0.944 (inactive) and 0.704 (active): locus YHR030C, strain SLT2, stronger effect = lower value
active: locus YDL185W, strain tfp1, stronger effect = lower value 0.869 | locus YDR101C, strain arx1, stronger effect = lower value 0.917 | locus YDR137W, strain rgp1, stronger effect = lower value 0.821 | locus YGL078C, strain dbp3, stronger effect = lower value 0.913 | locus YHR079C, strain IRE1, stronger effect = lower value 0.774 | locus YIL125W, strain kgd1, stronger effect = lower value 0.868
inactive: locus YAL013W, strain DEP1, stronger effect = lower value 0.952 | locus YAL021C, strain ccr4, stronger effect = lower value 0.978 | locus YAL026C, strain drs2, stronger effect = lower value 0.949 | locus YAL030W, strain snc1, stronger effect = lower value 0.99 | locus YBL061C, strain skt5, stronger effect = lower value 1 | locus YBR009C, strain hhf1, stronger effect = lower value 0.984 | locus YBR021W, strain FUR4, stronger effect = lower value 0.936 | locus YBR023C, strain chs3, stronger effect = lower value 1.02 | locus YBR171W, strain sec66, stronger effect = lower value 0.968 | locus YBR229C, strain ROT2, stronger effect = lower value 0.993 | locus YBR231C, strain swc5, stronger effect = lower value 0.974 | locus YBR279W, strain paf1, stronger effect = lower value 1.01 | locus YCL011C, strain gbp2, stronger effect = lower value 1 | locus YCL016C, strain dcc1, stronger effect = lower value 1.02 | locus YCL029C, strain bik1, stronger effect = lower value 0.944 | locus YCL061C, strain MRC1, stronger effect = lower value 0.99 | locus YCL069W, strain vba3, stronger effect = lower value 0.99 | locus YCR088W, strain abp1, stronger effect = lower value 0.978 | locus YDL005C, strain med2, stronger effect = lower value 0.965 | locus YDL035C, strain GPR1, stronger effect = lower value 0.958 | locus YDL040C, strain nat1, stronger effect = lower value 0.995 | locus YDL074C, strain BRE1, stronger effect = lower value 0.959 | locus YDL101C, strain DUN1, stronger effect = lower value 1.01 | locus YDL192W, strain arf1, stronger effect = lower value 0.974 | locus YDR001C, strain nth1, stronger effect = lower value 0.977 | locus YDR069C, strain doa4, stronger effect = lower value 1.02 | locus YDR159W, strain sac3, stronger effect = lower value 0.913 | locus YDR162C, strain NBP2, stronger effect = lower value 0.936 | locus YDR195W, strain ref2 0.985 | locus YDR297W, strain sur2, stronger effect = lower value 0.992 | locus YDR318W, strain mcm21, stronger effect = lower value 0.979 | locus YDR334W, strain swr1, stronger effect = lower value 0.972 | locus YDR335W, strain msn5, stronger effect = lower value 1.01 | locus YDR388W, stronger effect = lower value 0.963 | locus YDR392W, strain spt3, stronger effect = lower value 0.748 | locus YDR502C, strain sam2, stronger effect = lower value 0.968 | locus YEL003W, strain gim4, stronger effect = lower value 0.967 | locus YEL037C, strain rad23, stronger effect = lower value 0.983 | locus YEL061C, strain CIN8 (second series), stronger effect = lower value 0.979 | locus YEL061C, strain CIN8, stronger effect = lower value 0.963 | locus YER015W, strain faa2, stronger effect = lower value 1 | locus YER016W, strain bim1, stronger effect = lower value 0.971 | locus YER110C, stronger effect = lower value 0.974 | locus YER111C, strain swi4, stronger effect = lower value 0.977 | locus YER155C, strain BEM2 (second series), stronger effect = lower value 0.979 | locus YER155C, strain BEM2, stronger effect = lower value 0.93 | locus YER167W, strain BCK2, stronger effect = lower value 0.974 | locus YFR010W, strain ubp6, stronger effect = lower value 0.997 | locus YGL086W, strain mad1, stronger effect = lower value 0.974 | locus YGL167C, strain pmr1, stronger effect = lower value 0.983 | locus YGL173C, strain kem1, stronger effect = lower value 0.968 | locus YGL227W, strain vid30, stronger effect = lower value 0.991 | locus YGL240W, strain doc1, stronger effect = lower value 0.953 | locus YGL248W, strain PDE1, stronger effect = lower value 1 | locus YGL253W, strain hxk2, stronger effect = lower value 0.98 | locus YGR135W, strain pre9, stronger effect = lower value 1.04 | locus YGR252W, strain gcn5, stronger effect = lower value 1.04 | locus YHR013C, strain ard1, stronger effect = lower value 1.05 | locus YHR027C, strain rpn1, stronger effect = lower value 0.994 | locus YHR079C, strain IRE1 (second series), stronger effect = lower value 0.959 | locus YHR094C, strain hxt1, stronger effect = lower value 0.951 | locus YHR129C, strain ARP1, stronger effect = lower value 0.99 | locus YHR142W, strain chs7, stronger effect = lower value 1.01 | locus YHR200W, strain rpn10, stronger effect = lower value 0.978 | locus YIL066C, strain RNR3, stronger effect = lower value 0.981 | locus YIL073C, strain SPO22, stronger effect = lower value 1.01 | locus YIR030C, strain dcg1, stronger effect = lower value 0.963 | locus YJL092W, strain hpr5, stronger effect = lower value 0.99 | locus YJL095W, strain BCK1 (second series), stronger effect = lower value 0.988 | locus YJL115W, strain asf1, stronger effect = lower value 0.982 | locus YJL129C, strain trk1, stronger effect = lower value 0.933 | locus YJL134W, strain LCB3, stronger effect = lower value 0.975 | locus YJL154C, strain vps35, stronger effect = lower value 0.984 | locus YJL164C, strain tpk1, stronger effect = lower value 0.992 | locus YJL166W, strain qcr8, stronger effect = lower value 1.01 | locus YJL168C, strain set2, stronger effect = lower value 0.959 | locus YJL187C, strain SWE1 (second series), stronger effect = lower value 0.989 | locus YJL187C, strain SWE1, stronger effect = lower value 0.985
1 (inactive) and 0.73 (active): locus YJL095W, strain BCK1, stronger effect = lower value
